Bioassay records as filed in PubChem BioAssay.
G9a block: blocks human histone lysine methyltransferase G9a. actives 8.8% (n = 350,000). AID 504332. Potency, µM (titrated, usually from 102 µM), usual class: inhibitors. G9a H3K9 monomethylation, AlphaScreen, 2 h. Q96KQ7; also: nearly all actives have a fitted effect of over 75% in size
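G9a (20 nM) preincubated 15 min RT with compounds, then 500 nM biotinylated H3K9 peptide and 20 uM SAM added; 2 h RT reaction. Monomethyl-H3K9 product detected by AlphaScreen with anti-H3K9me1 antibody, streptavidin donor and anti-rabbit IgG acceptor beads.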
HP1b binding inh: HP1-beta chromodomain-methylated histone interaction inhibition; AlphaScreen HP1-beta / biotin-H3K9me3 peptide binding; P83916; Potency, µM (top dose mostly 114 µM), hits mostly inhibitors; AID 540317; actives 0.56% (n = 390,000); also: nearly all actives have a fitted effect of over 70% in size
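HP1-beta protein (50 nM final) preincubated 30 min at room temperature with biotinylated H3(1-18)K9me3 peptide (50 nM) in PBS pH 7.4, 0.01% Tween-20, then compound added for 30 min. AlphaScreen streptavidin donor/nickel chelate acceptor beads (10 ug/mL final), 30 min dark, luminescence read.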
BAZ2B inh: blocks human BAZ2B; actives 4.4% (n = 360,000); AID 504333; AlphaScreen BAZ2B-H3K14Ac peptide displacement; Q9UIF8; Potency, µM (titrated, usually from 114 µM), most hits filed as inhibitors; also: nearly all actives have a fitted effect of over 60% in size
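In this displacement format the biotinylated H3(5-23) peptide acetylated at Lys14 serves as ligand at 50 nM, with BAZ2B at 50 nM in PBS pH 7.4 containing 0.01% Tween-20. Donor and acceptor beads are 10 ug/mL final.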
JMJD2A Tudor inh: JMJD2A Tudor domain (human) inhibition; actives 4.4% (n = 390,000); O75164; Potency, µM (top dose mostly 114 µM), hits mostly inhibitors; AlphaScreen JMJD2A-Tudor / H3K4me3 peptide binding; also: nearly all actives have a fitted effect of over 50% in size
PLK1 PBD inh: blocks phosphopeptide binding to human PLK1 polo-box domain; P53350; actives 2.8% (n = 360,000); Potency, µM, usual class: inhibitors; Plk1 PBD binding of FITC phosphopeptide, fluorescence polarization; AID 720504; also: series mostly up to about 57 µM; nearly all actives have a fitted effect of over 65% in size
Target sequence (P53350 whole entry, looked up, the tested form may be a part): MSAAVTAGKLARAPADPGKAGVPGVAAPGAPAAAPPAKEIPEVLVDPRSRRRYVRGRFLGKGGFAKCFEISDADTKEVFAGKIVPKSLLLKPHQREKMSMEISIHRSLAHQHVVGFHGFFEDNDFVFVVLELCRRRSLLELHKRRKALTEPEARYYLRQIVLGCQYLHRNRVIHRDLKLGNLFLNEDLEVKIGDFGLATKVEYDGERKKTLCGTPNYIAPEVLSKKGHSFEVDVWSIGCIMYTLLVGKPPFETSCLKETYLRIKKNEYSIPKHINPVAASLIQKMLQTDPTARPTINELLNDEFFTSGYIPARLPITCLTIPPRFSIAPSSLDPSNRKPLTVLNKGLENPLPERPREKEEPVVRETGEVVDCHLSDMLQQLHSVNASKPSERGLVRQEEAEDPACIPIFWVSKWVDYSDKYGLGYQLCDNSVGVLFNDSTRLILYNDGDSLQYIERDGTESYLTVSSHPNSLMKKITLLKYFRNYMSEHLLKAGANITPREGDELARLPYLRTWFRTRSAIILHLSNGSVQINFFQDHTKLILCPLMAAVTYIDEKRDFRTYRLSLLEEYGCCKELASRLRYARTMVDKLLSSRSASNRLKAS
PI5P4Ka inh: PI5P4K alpha (human) kinase inhibition | max response, % | AID 652105 | PI5P4Kalpha enzyme, ADP-Glo luminescence, 60 min; hits give low values | actives 1.2% (n = 330,000); active = max response of -50% or lower; inconclusive = between -30% and -50%; inactive = -30% or higher; also: value at the top dose of about 77 µM
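Quantitative HTS of the MLSMR library against PI5P4Kalpha with substrate. ATP added last at 5 microM final; room temperature, 60 minutes. Remaining ATP depleted, ADP converted and read as luminescence.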
A number is an active result; – = inactive; ? = inconclusive; · = no result given; [ ] = dose if it differs, or a comment. A selection: hits, their analogues and other compounds. The true share with any hit is near 12%. Unless noted, calls follow the shape of the dose curve; as a rule, active = well fitted curve in the direction sought with a large enough effect; inconclusive = small, poorly fitted or top-dose-only effect, or another doubt; inactive = no such curve, though single readings can be large; an effect the other way counts as inactive or inconclusive.

SMILES	G9a block	HP1b binding inh	BAZ2B inh	JMJD2A Tudor inh	PLK1 PBD inh	PI5P4Ka inh
Cc1cc(C(F)F)nn1CC(=O)NC1C(=O)N2C(C(=O)O)=C(CSc3nnnn3C)CSC12 (stereo not drawn)	35µM	–	56µM	–	–	–
COc1ccc2nc(SCC(=O)NC3(C#N)CCCCC3)[nH]c2c1	–[0.501 µM]	–	–	–	–	–
Cc1ccc(S(=O)(=O)N(C)c2ccc(OCC(=O)NCC3(N(C)C)CCCCC3)cc2)cc1	?	–	–	–	–	–
O=C(O)c1ccc(NS(=O)(=O)c2cccc(C(=O)Nc3ccc(Br)cc3)c2)cc1	–[0.501 µM]	–	–	–	–	–
C=CCn1c(N)cc(=O)nc1SCC(=O)Nc1ccc(C(=O)OCC)cc1	–	–	–	–	–	–
O=[N+]([O-])c1ccc2c([N+](=O)[O-])ccc3c2c1CC3	·	·	·	·	?	-73.7
CC12CCC(=O)N1C(C(=O)Nc1nc3ccc(Cl)cc3s1)CS2 (stereo not drawn)	44.7µM	–	–	?	–	?
